Assay results reported in the supplement of paper PMC10849652.
The full data set covers some 7,900 targets. This sample favours those with a hit. About 0.6% of all pairs of compound and target were hits.

compound: c1cn2cc(-c3ccc4cn[nH]c4c3)nc(Nc3ccc(N4CCOCC4)cc3)c2n1 [entospletinib]; experiment: log2 fold change, soluble protein after heating vs DMSO (PISA); higher = thermal stabilisation; K562 cells, 10 uM, 30 min; active = over 0.2 and 3.5 SD of the protein, either way, in both replicates (recomputed)
Summary of the method: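 K562 cells at 2×10^6 cells/mL were given 10 μM compound for 30 min. Aliquots then went through 3 min of heating across 48°C-58°C, were pooled, and were extracted in PBS with 0.5% NP-40 at 4°C, and the supernatant after 21,000xg for 90 min was quantified by TMTpro 16plex LC-MS/MS with channel sums equalised. Thermal stability relative to control samples, from duplicates, is given as log2 fold change.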

Sequence of UniProt Q0VG06 (Q0VG06 whole entry, looked up): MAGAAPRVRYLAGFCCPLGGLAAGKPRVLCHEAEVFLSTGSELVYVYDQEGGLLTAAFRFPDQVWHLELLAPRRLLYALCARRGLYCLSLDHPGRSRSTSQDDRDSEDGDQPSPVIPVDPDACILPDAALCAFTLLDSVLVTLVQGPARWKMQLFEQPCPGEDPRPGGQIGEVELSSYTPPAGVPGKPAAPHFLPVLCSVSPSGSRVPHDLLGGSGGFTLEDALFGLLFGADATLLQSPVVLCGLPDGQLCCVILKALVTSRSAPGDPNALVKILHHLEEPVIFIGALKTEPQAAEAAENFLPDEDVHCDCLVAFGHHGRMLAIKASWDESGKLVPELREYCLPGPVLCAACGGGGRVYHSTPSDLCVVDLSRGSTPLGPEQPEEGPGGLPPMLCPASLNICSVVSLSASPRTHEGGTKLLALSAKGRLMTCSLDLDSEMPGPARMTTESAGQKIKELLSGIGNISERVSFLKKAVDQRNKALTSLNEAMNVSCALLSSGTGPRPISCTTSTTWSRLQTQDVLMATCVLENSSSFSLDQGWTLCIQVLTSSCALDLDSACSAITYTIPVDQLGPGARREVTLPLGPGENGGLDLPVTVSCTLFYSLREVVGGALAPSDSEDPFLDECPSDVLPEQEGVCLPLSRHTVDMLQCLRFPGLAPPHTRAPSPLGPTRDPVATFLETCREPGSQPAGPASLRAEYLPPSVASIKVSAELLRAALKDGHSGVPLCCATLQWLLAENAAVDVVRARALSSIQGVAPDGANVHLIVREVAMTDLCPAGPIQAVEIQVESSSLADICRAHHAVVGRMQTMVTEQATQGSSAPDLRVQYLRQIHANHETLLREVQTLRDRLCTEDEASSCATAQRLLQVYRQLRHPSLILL
Sequence of UniProt Q9UPT5 (Q9UPT5 whole entry, looked up): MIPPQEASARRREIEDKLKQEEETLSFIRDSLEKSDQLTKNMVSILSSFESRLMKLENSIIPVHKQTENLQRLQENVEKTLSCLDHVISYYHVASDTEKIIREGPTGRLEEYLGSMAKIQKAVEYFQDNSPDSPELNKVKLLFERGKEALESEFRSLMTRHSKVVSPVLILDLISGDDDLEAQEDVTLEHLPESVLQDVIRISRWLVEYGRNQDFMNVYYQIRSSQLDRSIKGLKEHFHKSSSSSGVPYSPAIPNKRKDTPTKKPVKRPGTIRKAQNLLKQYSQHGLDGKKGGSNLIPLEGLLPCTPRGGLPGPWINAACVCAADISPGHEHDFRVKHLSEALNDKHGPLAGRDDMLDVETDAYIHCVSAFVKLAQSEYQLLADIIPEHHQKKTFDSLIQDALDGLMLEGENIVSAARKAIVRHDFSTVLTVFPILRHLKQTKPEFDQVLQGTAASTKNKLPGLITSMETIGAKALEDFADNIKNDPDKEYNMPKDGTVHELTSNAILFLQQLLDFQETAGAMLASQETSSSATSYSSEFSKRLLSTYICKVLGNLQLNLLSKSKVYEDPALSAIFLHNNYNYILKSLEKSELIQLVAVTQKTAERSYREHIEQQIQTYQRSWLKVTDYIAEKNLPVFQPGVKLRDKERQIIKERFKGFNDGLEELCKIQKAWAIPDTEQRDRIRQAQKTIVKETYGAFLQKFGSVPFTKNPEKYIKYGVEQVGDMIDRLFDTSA
Sequence of UniProt Q5QJE6 (Q5QJE6 whole entry, looked up): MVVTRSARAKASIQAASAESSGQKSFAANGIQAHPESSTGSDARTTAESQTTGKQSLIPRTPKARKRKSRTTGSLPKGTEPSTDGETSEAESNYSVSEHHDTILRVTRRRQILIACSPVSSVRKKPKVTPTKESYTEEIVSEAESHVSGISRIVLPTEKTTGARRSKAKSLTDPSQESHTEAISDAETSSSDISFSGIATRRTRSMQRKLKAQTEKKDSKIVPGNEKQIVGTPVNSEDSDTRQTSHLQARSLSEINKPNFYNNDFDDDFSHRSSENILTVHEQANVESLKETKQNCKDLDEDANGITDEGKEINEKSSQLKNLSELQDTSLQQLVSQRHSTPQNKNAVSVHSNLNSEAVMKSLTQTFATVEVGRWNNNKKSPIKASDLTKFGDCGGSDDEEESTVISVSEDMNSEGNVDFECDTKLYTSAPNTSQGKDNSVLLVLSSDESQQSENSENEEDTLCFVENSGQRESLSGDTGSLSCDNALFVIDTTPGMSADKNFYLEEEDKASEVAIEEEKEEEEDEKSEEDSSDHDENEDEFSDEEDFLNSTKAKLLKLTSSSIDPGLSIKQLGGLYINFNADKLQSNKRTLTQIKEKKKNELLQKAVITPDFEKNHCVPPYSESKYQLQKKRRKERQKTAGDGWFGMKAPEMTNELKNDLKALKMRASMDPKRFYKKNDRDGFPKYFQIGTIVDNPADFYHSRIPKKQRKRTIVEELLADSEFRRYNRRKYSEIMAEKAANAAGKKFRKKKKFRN
Sequence of UniProt Q13948 (Q13948 whole entry, looked up): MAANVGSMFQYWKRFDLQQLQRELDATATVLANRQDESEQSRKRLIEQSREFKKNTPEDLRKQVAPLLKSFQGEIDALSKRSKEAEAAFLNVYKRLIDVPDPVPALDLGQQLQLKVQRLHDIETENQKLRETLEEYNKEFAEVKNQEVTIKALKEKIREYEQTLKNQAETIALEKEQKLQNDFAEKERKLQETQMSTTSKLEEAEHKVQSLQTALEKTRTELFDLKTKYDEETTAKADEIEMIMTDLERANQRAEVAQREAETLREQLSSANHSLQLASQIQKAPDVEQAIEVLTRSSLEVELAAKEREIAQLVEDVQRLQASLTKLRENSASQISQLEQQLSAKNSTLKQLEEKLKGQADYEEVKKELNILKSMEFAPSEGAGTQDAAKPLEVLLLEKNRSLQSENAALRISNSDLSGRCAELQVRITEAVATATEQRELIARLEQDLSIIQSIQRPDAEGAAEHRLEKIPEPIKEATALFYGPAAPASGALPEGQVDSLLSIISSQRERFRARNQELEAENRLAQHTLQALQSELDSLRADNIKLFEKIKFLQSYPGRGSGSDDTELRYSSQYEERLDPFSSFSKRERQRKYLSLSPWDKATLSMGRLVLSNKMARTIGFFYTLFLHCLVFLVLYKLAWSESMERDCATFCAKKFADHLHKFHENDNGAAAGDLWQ
Sequence of UniProt Q8N3D4 (Q8N3D4 whole entry, looked up): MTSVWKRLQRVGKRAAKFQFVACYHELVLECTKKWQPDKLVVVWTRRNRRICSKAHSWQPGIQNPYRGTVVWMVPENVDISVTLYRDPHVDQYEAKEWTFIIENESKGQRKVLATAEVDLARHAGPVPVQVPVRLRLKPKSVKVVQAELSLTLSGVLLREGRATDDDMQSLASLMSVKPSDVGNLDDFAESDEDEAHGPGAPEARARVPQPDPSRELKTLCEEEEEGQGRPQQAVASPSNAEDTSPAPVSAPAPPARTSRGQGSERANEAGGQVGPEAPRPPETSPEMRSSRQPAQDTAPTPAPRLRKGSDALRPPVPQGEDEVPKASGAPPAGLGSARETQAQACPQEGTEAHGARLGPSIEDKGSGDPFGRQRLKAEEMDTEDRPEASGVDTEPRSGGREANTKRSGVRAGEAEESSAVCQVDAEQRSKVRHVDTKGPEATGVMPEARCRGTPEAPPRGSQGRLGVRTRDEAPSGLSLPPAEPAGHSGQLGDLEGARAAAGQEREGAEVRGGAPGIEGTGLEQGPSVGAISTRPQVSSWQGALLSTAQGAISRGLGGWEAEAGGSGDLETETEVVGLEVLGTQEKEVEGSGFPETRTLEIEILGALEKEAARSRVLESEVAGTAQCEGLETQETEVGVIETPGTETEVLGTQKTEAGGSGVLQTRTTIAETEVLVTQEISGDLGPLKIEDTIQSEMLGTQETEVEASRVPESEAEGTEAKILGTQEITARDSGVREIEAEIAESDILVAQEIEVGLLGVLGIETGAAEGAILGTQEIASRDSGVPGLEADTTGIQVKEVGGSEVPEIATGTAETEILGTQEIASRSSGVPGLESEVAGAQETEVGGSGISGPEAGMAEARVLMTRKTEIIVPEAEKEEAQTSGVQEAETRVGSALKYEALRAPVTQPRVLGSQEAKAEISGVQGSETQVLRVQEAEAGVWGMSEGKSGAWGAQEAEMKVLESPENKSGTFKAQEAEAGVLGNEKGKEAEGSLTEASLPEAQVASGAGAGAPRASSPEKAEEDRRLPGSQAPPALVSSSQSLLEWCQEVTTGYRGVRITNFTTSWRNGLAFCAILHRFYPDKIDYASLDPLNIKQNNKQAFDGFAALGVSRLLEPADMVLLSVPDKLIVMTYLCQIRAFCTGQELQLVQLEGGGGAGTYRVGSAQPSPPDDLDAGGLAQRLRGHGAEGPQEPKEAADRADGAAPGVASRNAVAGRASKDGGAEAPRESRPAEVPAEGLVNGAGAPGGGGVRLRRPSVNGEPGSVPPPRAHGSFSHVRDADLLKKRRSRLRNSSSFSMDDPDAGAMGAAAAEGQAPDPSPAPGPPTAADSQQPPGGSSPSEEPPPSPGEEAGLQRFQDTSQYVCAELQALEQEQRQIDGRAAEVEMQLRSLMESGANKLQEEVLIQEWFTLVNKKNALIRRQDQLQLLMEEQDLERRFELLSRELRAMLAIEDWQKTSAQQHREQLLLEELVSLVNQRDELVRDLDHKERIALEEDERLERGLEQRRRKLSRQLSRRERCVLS
Sequence of UniProt Q6P3W2 (Q6P3W2 whole entry, looked up): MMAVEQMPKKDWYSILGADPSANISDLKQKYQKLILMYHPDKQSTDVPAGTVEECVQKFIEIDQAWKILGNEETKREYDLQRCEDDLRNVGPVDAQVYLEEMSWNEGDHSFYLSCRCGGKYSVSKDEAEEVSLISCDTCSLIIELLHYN

Target	log2 fold change
FAM193B (UniProt Q96PV7)	-0.031 (inactive)
CUX1 isoform 2 (UniProt Q13948)	-0.019 (inactive)
DPP8 (UniProt Q6V1X1)	-0.377 (active)
EIF4G1 isoform 8 (UniProt Q04637)	0.024 (inactive)
EHBP1L1 (UniProt Q8N3D4)	-0.013 (inactive)
DHX16 (UniProt O60231)	0.01 (inactive)
FAAP100 (UniProt Q0VG06)	0.003 (inactive)
DNAH5 (UniProt Q8TE73)	-0.039 (inactive)
EXOC7 (UniProt Q9UPT5)	-0.106 (inactive)
DNAJC24 (UniProt Q6P3W2)	0.186 (inactive)
DNTTIP2 (UniProt Q5QJE6)	0.108 (inactive)
